In test [1] the test system is RAW-Dual. The test is described as follows: NF-kB SEAP reporter activity, fold change vs agonist alone; higher = enhanced NF-kB activity. An outline of the steps:
(§1)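 RAW-Dual macrophages were seeded in DMEM at 50,000 cells/well in 384-well plates, given 50 nL of library stock by pin tool, and given a PRR agonist 1 h later. Plates were held at 37 °C, 5% CO2 for 20 hours, after which supernatant was read for IRF by QuantiLuc luminescence and for NF-κB by QuantiBlue absorbance at 620 nm. Reporter activity is expressed as fold change over wells that received agonist alone. A well was called cytotoxic when IncuCyte confluency fell below 70% of agonist controls in both mask sets.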

In test [2] the test system is RAW-Dual. The test is described as follows: NF-kB SEAP reporter activity, fold change vs agonist alone; cytotoxicity flag (confluency mask): not cytotoxic; higher = enhanced NF-kB activity. The method in brief:
as §1

The subject of test [3] is RAW-Dual. Nature of the test: NF-kB SEAP reporter activity, fold change vs agonist alone; cytotoxicity flag (confluency mask): cytotoxic (confluency <70% of control); higher = enhanced NF-kB activity. The method in brief: as §1
[4] abbreviates: library stock concentration (final ~1000-fold dilution): 10 mM, cytotoxicity flag (confluency mask): not cytotoxic, agonist: Imiquimod (TLR7) […].
[5] abbreviates: library stock concentration (final ~1000-fold dilution): 10 mM, cytotoxicity flag (confluency mask): not cytotoxic, agonist: MPLA (TLR4) […].
The mark [6] stands for this setting: agonist: ODN 1826 (TLR9) 0.5 ug/mL.
Where [7] appears, read: agonist: Pam2CSK4 (TLR2/6) 0.1 ug/mL.
The mark [8] stands for this setting: agonist: Pam3CSK4 (TLR2/1) 0.1 ug/mL.
The mark [9] stands for this setting: library stock concentration (final ~1000-fold dilution): 2 mM, cytotoxicity flag (confluency mask): not cytotoxic, agonist: Imiquimod (TLR7) […].
Setting [10] is: library stock concentration (final ~1000-fold dilution): 2 mM, cytotoxicity flag (confluency mask): not cytotoxic, agonist: MPLA (TLR4) […].

In all, about 2,900 compounds were measured (“NF-kB SEAP reporter activity, fold change vs agonist alone”: median about 0.99, highest 2% from about 2.6 on). The sample holds the highest values, similar compounds and a random draw of the others, so the mix is not that of the screen.

For `CC#Cc1cncc(-c2ccc3c(c2)C2(N=C(C)C(N)=N2)C2(CCC(OC)CC2)C3)c1` (stereo unspecified), the figures for the “NF-kB SEAP reporter activity” value in the test with RAW-Dual [1] (setting [4]) and in the test with RAW-Dual [1] (setting [5]) were 1.18 and 1.01, respectively.

Take `CC#Cc1cncc(-c2ccc3c(c2)C2(N=C(C)C(N)=N2)C2(CCC(OC)CC2)C3)c1` (stereo unspecified) (library stock concentration (final ~1000-fold dilution): 10 mM): the “NF-kB SEAP reporter activity” value was 1.15 in the test with RAW-Dual [2] (agonist: LPS (TLR4) 0.1 ug/mL), 0.723 in the test on RAW-Dual [2] (setting [6]), 0.809 with RAW-Dual [2] (setting [7]) and 0.972 in the test on RAW-Dual [2] (setting [8]).

As for `C=CC(=O)Nc1cccc(Oc2nc(Nc3ccc(N4CCN(C)CC4)cc3OC)ncc2Cl)c1`, the “NF-kB SEAP reporter activity” value worked out at 0.931 in the test on RAW-Dual [1] (setting [4]) and 0.977 in the test on RAW-Dual [1] (setting [5]).

On to `Cc1cc(Nc2ncc(Cl)c(Nc3ccccc3S(=O)(=O)C(C)C)n2)c(OC(C)C)cc1C1CCNCC1`, for which the “NF-kB SEAP reporter activity” value in the test on RAW-Dual [1] (library stock concentration (final ~1000-fold dilution): 10 mM, cytotoxicity flag (confluency mask): cytotoxic (confluency <70% of control), agonist: Imiquimod (TLR7) […]) worked out at 2.07; with RAW-Dual [1] (library stock concentration (final ~1000-fold dilution): 10 mM, cytotoxicity flag (confluency mask): cytotoxic (confluency <70% of control), agonist: MPLA (TLR4) […]), 0.569.

Regarding `COc1cc(N2CCC(N3CCN(C)CC3)CC2)ccc1Nc1ncnc(Nc2ccccc2S(=O)(=O)C(C)C)n1`, the results for the “NF-kB SEAP reporter activity” value with RAW-Dual [1] (setting [4]) and in the test on RAW-Dual [1] (setting [5]) were 0.945 and 1.14, respectively.

`COc1cc(N2CCC(N3CCN(C)CC3)CC2)ccc1Nc1ncc(Cl)c(Nc2ccccc2P(C)(C)=O)n1`: the “NF-kB SEAP reporter activity” value is 1.15 in the test on RAW-Dual [1] (setting [9]) and 1.26 with RAW-Dual [1] (setting [10]).

`COc1cc(N2CCC(N(C)C)CC2)ccc1Nc1ncc(Cl)c(Nc2ccccc2P(C)(C)=O)n1` (library stock concentration (final ~1000-fold dilution): 10 mM): the “NF-kB SEAP reporter activity” value with RAW-Dual [2] (agonist: LPS (TLR4) 0.1 ug/mL) was 1.87; in the test with RAW-Dual [2] (setting [6]), 1.64; in the test on RAW-Dual [2] (setting [7]) it was 1.03; with RAW-Dual [2] (setting [8]), 1.46.

As to `COc1cc(N2CCC(N(C)C)CC2)ccc1Nc1ncc(Cl)c(Nc2ccccc2P(C)(C)=O)n1`, the “NF-kB SEAP reporter activity” value with RAW-Dual [1] (setting [4]) amounted to 1.64; in the test on RAW-Dual [1] (setting [5]), 2.05.

Consider `COc1cc(N2CCC(N3CCN(C)CC3)CC2)ccc1Nc1ncc(Cl)c(Nc2ccccc2S(=O)(=O)C(C)C)n1` (library stock concentration (final ~1000-fold dilution): 2 mM), for which the “NF-kB SEAP reporter activity” value in the test with RAW-Dual [2] (agonist: LPS (TLR4) 0.1 ug/mL) is 1.66; with RAW-Dual [2] (setting [6]), 0.603; in the test with RAW-Dual [2] (setting [7]), 0.757; in the test on RAW-Dual [2] (setting [8]), 1.2.

For the compound `COc1cc(N2CCC(N3CCN(C)CC3)CC2)ccc1Nc1ncc(Cl)c(Nc2ccccc2S(=O)(=O)C(C)C)n1`, the results for the “NF-kB SEAP reporter activity” value in the test on RAW-Dual [1] (setting [9]) and with RAW-Dual [1] (setting [10]) were 1.28 and 0.939, respectively.

Take `COc1cc(N2CCC(N3CCN(C)CC3)CC2)ccc1Nc1ncc(Cl)c(Nc2ccccc2P(C)(C)=O)n1` (library stock concentration (final ~1000-fold dilution): 2 mM): the “NF-kB SEAP reporter activity” value in the test on RAW-Dual [2] (agonist: LPS (TLR4) 0.1 ug/mL) was 2.66; with RAW-Dual [2] (setting [6]), 1.27; in the test with RAW-Dual [2] (setting [7]), 1.28; in the test with RAW-Dual [2] (setting [8]) it was 1.66.

Consider `Cc1cc(Nc2ncc(Cl)c(Nc3ccccc3S(=O)(=O)C(C)C)n2)c(OC(C)C)cc1C1CCNCC1` (library stock concentration (final ~1000-fold dilution): 10 mM), for which the “NF-kB SEAP reporter activity” value stood at 0.198 in the test on RAW-Dual [3] (agonist: LPS (TLR4) 0.1 ug/mL), 0.674 with RAW-Dual [3] (setting [6]), 0.845 in the test with RAW-Dual [3] (setting [7]) and 0.455 in the test with RAW-Dual [3] (setting [8]).

Turning to `C=CC(=O)Nc1cccc(Oc2nc(Nc3ccc(N4CCN(C)CC4)cc3OC)ncc2Cl)c1` (library stock concentration (final ~1000-fold dilution): 10 mM), the “NF-kB SEAP reporter activity” value in the test on RAW-Dual [2] (agonist: LPS (TLR4) 0.1 ug/mL) is 0.915; in the test with RAW-Dual [2] (setting [6]), 0.863; in the test with RAW-Dual [2] (setting [7]) it was 0.802; in the test on RAW-Dual [2] (setting [8]), 0.684.

Regarding `COc1cc(N2CCC(N3CCN(C)CC3)CC2)ccc1Nc1ncnc(Nc2ccccc2S(=O)(=O)C(C)C)n1` (library stock concentration (final ~1000-fold dilution): 10 mM), the “NF-kB SEAP reporter activity” value in the test on RAW-Dual [2] (agonist: LPS (TLR4) 0.1 ug/mL) was 5.53; with RAW-Dual [2] (setting [6]) it was 0.961; in the test with RAW-Dual [2] (setting [7]), 0.718; in the test on RAW-Dual [2] (setting [8]), 1.04.

Take `Cl.Cl.NC1CCC(NC2CC2c2ccccc2)CC1` (stereo unspecified): the “NF-kB SEAP reporter activity” value with RAW-Dual [1] (setting [4]) was 1.03; in the test with RAW-Dual [1] (setting [5]), 1.37.

For the compound `Cl.Cl.NC1CCC(NC2CC2c2ccccc2)CC1` (stereo unspecified) (library stock concentration (final ~1000-fold dilution): 10 mM), the “NF-kB SEAP reporter activity” value with RAW-Dual [2] (agonist: LPS (TLR4) 0.1 ug/mL) turned out to be 1.25; in the test with RAW-Dual [2] (setting [6]) it was 0.222; with RAW-Dual [2] (setting [7]), 0.869; with RAW-Dual [2] (setting [8]), 0.615.

`CC12CCC(=O)C=C1C=CC1C2CCC2(C)C1CCC21CCC(=O)O1` (stereo unspecified) (library stock concentration (final ~1000-fold dilution): 10 mM): the “NF-kB SEAP reporter activity” value in the test on RAW-Dual [2] (agonist: LPS (TLR4) 0.1 ug/mL) is 0.949; in the test with RAW-Dual [2] (setting [6]), 1.05; in the test on RAW-Dual [2] (setting [7]), 0.849; in the test with RAW-Dual [2] (setting [8]), 0.874.

As for `CC12CCC(=O)C=C1C=CC1C2CCC2(C)C1CCC21CCC(=O)O1` (stereo unspecified), the “NF-kB SEAP reporter activity” value in the test on RAW-Dual [1] (setting [5]) came to 1.05.

Regarding `Cl.O=C1Cc2cc(CCN3CCN(c4nsc5ccccc45)CC3)c(Cl)cc2N1` (library stock concentration (final ~1000-fold dilution): 10 mM), the “NF-kB SEAP reporter activity” value with RAW-Dual [2] (agonist: LPS (TLR4) 0.1 ug/mL) is 0.912; with RAW-Dual [2] (setting [6]), 0.338; with RAW-Dual [2] (setting [7]), 0.746; in the test on RAW-Dual [2] (setting [8]) it was 0.865.

On to `Cl.O=C1Cc2cc(CCN3CCN(c4nsc5ccccc45)CC3)c(Cl)cc2N1`, for which the “NF-kB SEAP reporter activity” value with RAW-Dual [1] (setting [4]) was 0.412; in the test with RAW-Dual [1] (setting [5]) it was 0.73.

Take `O=C1Nc2ccc(CN3C(=O)CSC3=O)cc2/C1=C/c1cc(CN2CCOCC2)c[nH]1` (library stock concentration (final ~1000-fold dilution): 10 mM): the “NF-kB SEAP reporter activity” value was determined as 1.89 with RAW-Dual [2] (agonist: LPS (TLR4) 0.1 ug/mL), 1.3 in the test with RAW-Dual [2] (setting [6]), 0.605 in the test on RAW-Dual [2] (setting [7]) and 1.13 with RAW-Dual [2] (setting [8]).

On to `O=C1Nc2ccc(CN3C(=O)CSC3=O)cc2/C1=C/c1cc(CN2CCOCC2)c[nH]1`, for which the results for the “NF-kB SEAP reporter activity” value in the test with RAW-Dual [1] (setting [4]) and in the test with RAW-Dual [1] (setting [5]) were 1.07 and 1.43, respectively.

Take `CCC(=O)OC(OP(=O)(CCCCc1ccccc1)CC(=O)N1CC(C2CCCCC2)CC1C(=O)O)C(C)C` (stereo unspecified): the “NF-kB SEAP reporter activity” value in the test on RAW-Dual [1] (library stock concentration (final ~1000-fold dilution): 10 mM water, cytotoxicity flag (confluency mask): not cytotoxic, agonist: Imiquimod (TLR7) […]) was determined as 0.795; with RAW-Dual [1] (library stock concentration (final ~1000-fold dilution): 10 mM water, cytotoxicity flag (confluency mask): not cytotoxic, agonist: MPLA (TLR4) […]), 0.935.

Turning to `CCC(=O)OC(OP(=O)(CCCCc1ccccc1)CC(=O)N1CC(C2CCCCC2)CC1C(=O)O)C(C)C` (stereo unspecified) (library stock concentration (final ~1000-fold dilution): 10 mM water), the “NF-kB SEAP reporter activity” value was 0.941 in the test on RAW-Dual [2] (agonist: LPS (TLR4) 0.1 ug/mL), 1.05 in the test with RAW-Dual [2] (setting [6]), 1.01 in the test with RAW-Dual [2] (setting [7]) and 0.946 in the test with RAW-Dual [2] (setting [8]).

Source of the values: the supplement of paper PMC10037445.
